In PubChem BioAssay (Tox21) one finds Potency and activation data, which are given here for 40 compounds.

Active and inactive are the calls of the source. A call without a number means that no potency is given here. The call rests on the fitted dose curve; in most records, active means well fitted activation curve with a large enough effect in the repeat runs; inconclusive means weak or mixed curves; inactive means flat fitted curve, though single readings scatter.

The assay deals with KiSS-1 receptor (Homo sapiens) (UniProt Q969F8). The assay is described as follows: Human kisspeptin (KISS1R) small molecule agonists, calcium flux assay in KISS1R-HEK293 cells (AID 1920064). Conditions: KISS1R-HEK293, calcium flux fluorescence, agonist; series mostly up to 76.8 µM. The text has this: National Center for Advancing Translational Sciences [NCATS]
KiSS-1 receptor (Homo sapiens), sequence (Q969F8 whole entry, looked up): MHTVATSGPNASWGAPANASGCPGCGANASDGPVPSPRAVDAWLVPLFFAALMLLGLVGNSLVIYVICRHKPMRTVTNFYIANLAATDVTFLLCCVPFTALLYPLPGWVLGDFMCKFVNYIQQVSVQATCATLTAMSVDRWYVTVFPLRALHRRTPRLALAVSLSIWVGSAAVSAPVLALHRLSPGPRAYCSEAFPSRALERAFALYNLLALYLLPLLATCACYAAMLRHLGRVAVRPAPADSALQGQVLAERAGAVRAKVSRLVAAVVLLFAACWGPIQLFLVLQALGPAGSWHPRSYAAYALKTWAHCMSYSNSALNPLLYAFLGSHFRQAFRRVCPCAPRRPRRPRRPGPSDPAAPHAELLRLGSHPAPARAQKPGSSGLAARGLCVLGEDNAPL
Division of Preclinical Innovation [DPI]
U.S. Environmental Protection Agency [EPA]
National Institutes of Environmental Health Sciences [NIEHS]
National Toxicology Program [NTP]
U.S. Food and Drug Administration [FDA]
Kisspeptin and its receptor KISS1R play key roles in mammalian reproduction due to their involvement in the onset of puberty and control of the hypothalamic-pituitary-gonadal axis such as regulates GnRH release from the hypothalamus. The kisspeptin/KISS1R system also plays a direct role in peripheral organs (including the ovary, testis, uterus, and placenta) and is implicated in reproductive diseases such as miscarriage and polycystic ovary syndrome (PCOS). Abnormal KISS1R activity is associated with abnormal puberty, infertility, endometriosis, and hormone-dependent tumors. The KISS1 receptor (KISS1R, also called GPR54), a G-protein-coupled receptor (GPCR), acts (through phospholipase C) to increase intracellular inositol trisphosphate and then release intracellular calcium stores. Cell-based KISS1R-HEK293 assay is using HEK293 cells that have been genetically engineered to express the human KISS1R, which activity can be measured by calcium signaling. A compound/drug can activate (agonist) KISS1R that can be monitored by levels of intracellular calcium.
KISS1R-HEK293 cells developed by Codex Corp contain human KISS1R gene, which was stably integrated into HEK 293 cells. The compound activation can be detected by fluorescence intensity via calcium flux assay. This cell line has been used to screen the Tox21 10K compound library to identify agonists of KISS1R.
KISS1R-Hek293 cells were dispensed at 1500 cells/4uL/well in 1536-well black wall/clear bottom plates using a multidrop dispenser. After the assay plates were incubated at a 37 C/5% CO2 incubator for 18 hours, 4 microL of Calcium Dye Solution was added to each well. The plates were incubated at 37 C for 1 hour. And then 23 nL of compounds dissolved in DMSO, positive controls, or DMSO only was transferred to the assay plate by a pin tool station. The fluorescence intensity in the plates was measured using FDSS 7000EX kinetic plate reader with a filter set of Ex/Em=480/540 for 3 min at 1 sec intervals. Each test compound was measured at 15 concentrations and in triplicates.
For orientation: Calcium assays in cells follow changes in intracellular calcium, usually with a dye or a luminescent sensor.
Take `O=S(=O)(Oc1ccc(Cl)cc1)c1ccccc1`: the Potency entry is “inactive”.

Consider `CC[N+](CC)(CC(=O)Nc1c(C)cccc1C)Cc1ccccc1` (tested in a mixture with another compound), for which the Potency entry is “inactive”.

Regarding `CCCCOC(=O)CCC(C)=O`, the Potency result is “inactive”.

With `O=C(OC[C@H]1O[C@@H](OC(=O)c2cc(O)c(O)c(OC(=O)c3cc(O)c(O)c(O)c3)c2)[C@H](OC(=O)c2cc(O)c(O)c(OC(=O)c3cc(O)c(O)c(O)c3)c2)[C@@H](OC(=O)c2cc(O)c(O)c(OC(=O)c3cc(O)c(O)c(O)c3)c2)[C@@H]1OC(=O)c1cc(O)c(O)c(OC(=O)c2cc(O)c(O)c(O)c2)c1)c1cc(O)c(O)c(OC(=O)c2cc(O)c(O)c(O)c2)c1`, the activation was -0.551% [at 15.8 µM] (inactive).

On to `C=Cc1c(C)c2cc3[nH]c(cc4nc(cc5nc(cc1[nH]2)C(C)=C5CCC(=O)O)C(CCC(=O)O)=C4C)c(C)c3C=C`, for which the Potency result was “inactive”.

On to `N#Cc1ccccc1C#N`, for which the Potency entry was “inactive”.

In the case of `CCOC(=O)Nc1ccc2c(c1)N(C(=O)CCN1CCOCC1)c1ccccc1S2`, the Potency result was “inactive”.

`CCCNCC(O)COc1ccccc1C(=O)CCc1ccccc1` (stereo not given): the Potency entry is “inactive”.

In the case of `Clc1ccc2cc3ccccc3cc2c1`, the Potency result was “inactive”.

`COc1nc(C)nc(Cl)c1NC1=NCCN1`: the Potency entry was “inactive”.

As for `Cc1ccccc1OCC(=O)O`, the Potency entry was “inactive”.

In the case of `CCn1nc(C)c2c1C(=O)NCC(c1ccc(O)cc1)=N2`, the Potency entry is “inactive”.

With `Cc1cc(C)c(N)cc1C`, the Potency entry was “inactive”.

Regarding `O=S1(=O)CCCC1`, the Potency result was “inactive”.

`CCC(CC)Nc1ccc(C)c(C)c1`: the Potency entry was “inactive”.

In the case of `O=C1c2ccccc2C(=O)N1CCc1noc(-c2ccc(CN3CCCCCC3)s2)n1`, the Potency entry was “inactive”.

`OC(CCN1CCCCC1)(c1ccccc1)C1CC2C=CC1C2` (stereo not given): the Potency result is “inactive”.

Regarding `CC(C)N(c1ccccc1)C(C)C`, the Potency result was “inactive”.

For the compound `CCCCOC(=O)CC#N`, the Potency entry was “inactive”.

For the compound `C/C(=C\c1ccc(C(=O)O)cc1)c1ccc2c(c1)C(C)(C)CCC2(C)C`, the Potency result is “inactive”.

As for `CCCC(CC)c1ccccc1` (stereo not given), the Potency result is “inactive”.

On to `C=C(C)CS(=O)(=O)O`, for which the Potency result was “inactive”.

Take `O=C(NCc1ncc(C(F)(F)F)cc1Cl)c1c(Cl)cccc1Cl`: the Potency entry was “inactive”.

Turning to `CCOC(C)OCC`, the Potency result was “inactive”.

On to `CC(C)(C)c1ccc(N)cc1`, for which the Potency result was “inactive”.

In the case of `CCNCCO`, the Potency result was “inactive”.

For the compound `N[C@@H](CCC(=O)O)C(=O)O`, the Potency entry was “inactive”.

With `CS(=O)(=O)CCNCc1ccc(-c2ccc3ncnc(Nc4ccc(OCc5cccc(F)c5)c(Cl)c4)c3c2)o1`, the Potency result is “inactive”.

In the case of `O=C(Nc1ncc([N+](=O)[O-])s1)c1cccs1`, the Potency entry was “inactive”.

`CC(=O)OCC(=O)NCCCOc1cccc(CN2CCCCC2)c1`: the Potency entry was “inactive”.

As to `CC1=C(C(=O)O)N2C(=O)[C@@H](NC(=O)[C@H](N)C3=CCC=CC3)[C@H]2SC1`, the Potency entry is “inactive”.

With `CC(=O)Nc1ccc(/C=N/NC(N)=S)cc1`, the Potency entry is “inactive”.

Regarding `OC(CCN1CCCCC1)(c1ccccc1)C1CCCCC1` (stereo not given), the Potency result was “inactive”.

As to `CCCCN(CCC(=O)OCC)C(C)=O`, the Potency entry was “inactive”.

Take `O=C(NCC(O)CO)c1c(I)c(C(=O)NCC(O)CO)c(I)c(N(CCO)C(=O)CO)c1I` (stereo not given): the Potency result is “inactive”.

Take `CCCCCCC1CCC(=O)O1` (stereo not given): the Potency result is “inactive”.

Consider `CCOC(=O)COC(=O)c1cc(Oc2ccc(C(F)(F)F)cc2Cl)ccc1[N+](=O)[O-]`, for which the Potency result was “inactive”.

In the case of `O=C1C=CC(=O)N1c1ccc(Cc2ccc(N3C(=O)C=CC3=O)cc2)cc1`, the Potency entry is “inactive”.

For `COc1ccccc1OCCNCC(O)COc1cccc2[nH]c3ccccc3c12` (stereo not given), the Potency entry is “inactive”.

For `C[N+]1(C)CCC(OC(=O)C(O)(c2ccccc2)C2CCCC2)C1` (stereo not given), the Potency result was “inactive”.
